# Screening data: PubChem, National Center for Advancing Translational Sciences (NCATS)
# FLuc inh: inhibitors of firefly (Photinus pyralis) luciferase; P08659; purified P. pyralis luciferase, luminescence, biochemical; Potency, µM (top dose mostly 115 µM), usual class: inhibitors; 2.5% of 76,000 active; also: nearly all actives have a fitted effect of over 65% in size
#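 Luminescence read by CCD imager after adding enzyme (10nM final) to wells holding compound, titrated in qHTS. Substrates 10uM each D-luciferin and ATP; buffer 50mM Tris acetate pH 7.5, 10mM Mg acetate, Tween-20, BSA.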
# HEK cytotox: kills HEK 293 cells; HEK 293 viability, ATP luminescence (CellTiter-Glo), 48-72 h; Potency, µM (doses to about 115 µM), without a hit: top-dose activity change, negative = cytotoxicity, hits mostly inhibitors; 6.6% of 94,000 active; AID 1345083; also: nearly all actives have a fitted effect of over 60% in size
#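 Cytotoxicity was scored by loss of ATP-coupled luminescence (CellTiter-Glo) in HEK 293 cells. Compound treatment ran 48 or 72 hr at 37 degree Celsius, 5% CO2, 95% humidity.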
# NPR1 antag: antagonists of human natriuretic peptide receptor Npr1; P16066; HEK293 hNpr1 GloSensor cGMP, ANP-stimulated luminescence; Potency, µM (doses to about 46.3 µM), for the others: at the top dose activity change, negative = inhibition, usual class: inhibitors; 1.6% of 76,000 active; AID 1347048; calls by dose curve; also: nearly all actives have a fitted effect of over 60% in size
# Target sequence (P16066 whole entry, looked up): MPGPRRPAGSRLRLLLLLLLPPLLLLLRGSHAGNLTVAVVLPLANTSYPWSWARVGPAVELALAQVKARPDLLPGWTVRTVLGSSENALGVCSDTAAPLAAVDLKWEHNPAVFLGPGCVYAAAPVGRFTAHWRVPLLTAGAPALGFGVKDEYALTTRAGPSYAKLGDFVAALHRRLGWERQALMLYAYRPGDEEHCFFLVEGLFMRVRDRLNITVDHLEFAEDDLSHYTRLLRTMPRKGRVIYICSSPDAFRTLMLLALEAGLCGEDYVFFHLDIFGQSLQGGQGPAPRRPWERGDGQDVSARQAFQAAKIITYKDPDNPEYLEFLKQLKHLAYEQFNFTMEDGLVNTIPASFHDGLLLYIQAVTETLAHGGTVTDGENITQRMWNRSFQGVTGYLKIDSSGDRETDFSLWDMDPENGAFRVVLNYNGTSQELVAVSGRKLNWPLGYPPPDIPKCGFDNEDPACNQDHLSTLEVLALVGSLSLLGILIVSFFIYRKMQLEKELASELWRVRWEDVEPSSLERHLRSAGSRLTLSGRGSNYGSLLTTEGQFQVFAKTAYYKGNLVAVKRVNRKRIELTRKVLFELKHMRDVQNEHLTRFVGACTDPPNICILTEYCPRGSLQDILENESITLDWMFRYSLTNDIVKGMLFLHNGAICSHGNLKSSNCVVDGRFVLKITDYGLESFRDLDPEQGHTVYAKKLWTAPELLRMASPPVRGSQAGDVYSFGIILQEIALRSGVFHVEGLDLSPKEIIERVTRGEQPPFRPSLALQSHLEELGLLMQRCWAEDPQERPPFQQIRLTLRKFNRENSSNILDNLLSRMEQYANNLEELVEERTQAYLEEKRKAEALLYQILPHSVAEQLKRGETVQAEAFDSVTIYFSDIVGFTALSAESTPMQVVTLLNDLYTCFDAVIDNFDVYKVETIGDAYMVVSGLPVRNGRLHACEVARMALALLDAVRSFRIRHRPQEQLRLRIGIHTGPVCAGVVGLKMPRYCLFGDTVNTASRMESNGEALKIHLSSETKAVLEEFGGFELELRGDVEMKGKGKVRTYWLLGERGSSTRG
#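 Compound pre-incubated 30 min at room temperature on GloSensor-loaded HEK293 cells stably carrying hNpr1 and the pGS-40F cGMP biosensor. Stimulation uses hNppA at 0.1 nM final; luminescence is taken at baseline and 20 min post-agonist.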
# 3T3 cytotox: kills NIH 3T3 cells; NIH 3T3 viability, CellTiter-Glo ATP luminescence, 48-72 h; Potency, µM (series often up to 96.7 µM), without a hit: top-dose activity change, negative = cytotoxicity, actives largely listed as inhibitors; 4.3% of 94,000 active; AID 1345082; also: nearly all actives have a fitted effect of over 55% in size
#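 First NIH 3T3 cells are plated at 400 cells/well; next compound is pinned in; then plates incubate 48 or 72 hr at 37 °C; finally CellTiter-Glo is added and luminescence read after 10 min.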
# An asterisk follows results filed as active; i = inactive; u = inconclusive; x = no result given; [ ] = dose if it differs, or a comment. Hits are enriched below; roughly 11% of the tested compounds scored in any of these assays. Unless noted, calls follow the shape of the dose curve; as a rule, active = well fitted curve in the direction sought with a large enough effect; inconclusive = small, poorly fitted or top-dose-only effect, or another doubt; inactive = no such curve, though single readings can be large; an effect the other way counts as inactive or inconclusive. % is scaled to controls: 0 for no effect and ±100 for the full control effect; potency is read from the fitted curve at half-maximal effect.
SMILES,FLuc inh,HEK cytotox,NPR1 antag,3T3 cytotox
CCCCNC(=O)CCCN1C(=O)COc2ccc(C(C)(C)CC)cc21,i,45µM*,-1%,u
CC(=O)N1CCC2(CC1)CC(c1cccc(C(F)(F)F)c1)=NO2,x,-6%[172 µM],x,-10%[138 µM]
COC1C(=O)N(c2cccc(F)c2)C12CCN(S(=O)(=O)c1c(C)nn(C)c1C)CC2 (stereo not drawn),i,u,-3%,-21%
COCCC1(NC(=O)Cc2cccc(OC)c2)CCN(S(C)(=O)=O)CC1,x,0%,x,-10%
CCc1noc(-c2cn(C3CCN(C(=O)c4cccc(Cl)c4)C3)nn2)n1 (stereo not drawn),i,u,-25%,u
COc1ccc(-c2ccc3c(c2)C(=O)N2CC[C@H](NC(=O)C4CCCC4)[C@H]2C(=O)N3)cc1,22µM*,-25%[172 µM],-3%[70.6 µM],u
O=C(c1ccc2ccccc2c1)N1C[C@@H]2C[C@H](C1)c1ccc(NS(=O)(=O)Cc3ccccc3)c(=O)n1C2,i,u,3%,79µM*
O=C(c1ccco1)N1CCc2c(nc(-c3ccc(F)cc3)[nH]c2=O)C1,i,3%,-12%,u
O=C(Cc1ccc(O)cc1)N1CC(CNc2ccccc2)C2(C1)CN(c1ccccc1)C2 (stereo not drawn),i,50µM*,-26%[70.6 µM],32µM*
CNC(=O)CCn1ncc2cc(OCc3ccccc3-c3cc(F)cc(OC)c3)ccc21,i,71µM*,-6%[70.6 µM],u
COc1ccc(OC)c(CN2CCc3ncc(C(=O)Nc4ccccc4)n3CC2)c1,i,112µM*,-8%[70.6 µM],u
Cc1ccc(NC(=O)C2CCc3nnc(CN[S+](C)(=O)[O-])n32)cc1 (stereo not drawn),x,4%,x,-26%
CCN(CC)Cc1nc(C2(O)CCN(C(=O)Nc3ccc(F)cc3)CC2)cs1,i,-3%[172 µM],1%[70.6 µM],-11%[174 µM]
Cc1cccc(N2Cc3c(NC4CCCC4)ncnc3N(C)CC2=O)c1,x,-19%,x,u
Cc1ccccc1-c1cccc(CCOc2cnc3c(ccn3CC(=O)O)c2)c1,i,u,0%[70.6 µM],-14%[138 µM]
O=c1c2nc(NCc3ccccc3)ccc2ncn1Cc1ccccc1,i,u,2%[70.6 µM],35µM*
CN(C)c1ccc(CN2CCC3(CC2)CC(=O)c2ccccc2O3)cc1,i,-7%,13%,-6%
C[S+](=O)([O-])NCc1nnc2n1C(C(=O)Nc1ccc(F)cc1)CC2 (stereo not drawn),x,5%,x,-8%
O=C1CC2(CCN(C(=O)C3CCCN(C(=O)Nc4ccccc4)C3)CC2)Oc2ccccc2N1 (stereo not drawn),x,32µM*,x,u
COCCN1C(=O)c2ccccc2C(C(=O)Nc2nc3c(s2)CCC3)C12CCCCC2 (stereo not drawn),i,u,-10%,u
O=C(CCCc1ccccc1)N1CCC(c2nc(C3CCOCC3)no2)C1 (stereo not drawn),i,-4%,1%,4%
COC[C@@H]1CN(C(=O)c2ccc(C)cn2)C[C@H]1c1nc(C2CC2)no1,i,-12%,-11%,-10%
Cc1cccc(NC(=O)Nc2ccc(C)n(CC(=O)O)c2=O)c1,16µM*,12%,2%,i
Cc1ccc2c(C)c(C(=O)N(C)Cc3noc4c3CCCC4)oc2c1,i,45µM*,-13%,u
CC(C)c1noc(CC2CCN(C(=O)c3ccc(C(C)(C)C)cc3)CC2)n1,i,u,-4%,-27%
SMILES,FLuc inh,HEK cytotox,NPR1 antag,3T3 cytotox
O=C(NC1CCCN(c2ccc3nnc(C4CC4)n3n2)C1)C1CCCC1 (stereo not drawn),x,-17%[172 µM],x,u
O=C(C1CCCN(Cc2cccc(-c3ccc(F)cc3F)c2)C1)N1CCOCC1 (stereo not drawn),x,u,x,-47%
CN(C)CCNC(=O)c1ccc(-c2ccc(N3CCCCCC3)nc2)cc1,u,32µM*,-2%,18µM*
O=C(NCc1cccc(Cl)c1)c1ccc2nnc(C3CC3)n2c1,x,-18%[172 µM],x,u
COc1ccccc1-c1ccc(CN2CCC(NC(=O)Cc3ccccc3)C2)cc1 (stereo not drawn),x,40µM*,x,35µM*
CC(=O)Nc1ccc([S+](=O)([O-])NC2CCN(CCn3nc4n(c3=O)CCCC4)C2)cc1 (stereo not drawn),x,1%,x,0%
CN1CC2(CCCN(CC3CC3)C2)c2cc(C(=O)NCCOc3ccccc3)ccc21 (stereo not drawn),i,100µM*,-2%[70.6 µM],79µM*
COCCc1noc(CC2CCOC3(CCN(Cc4cccc(OC)c4OC)CC3)C2)n1 (stereo not drawn),i,-4%,4%,2%
Cc1ccc(-c2cc(-c3cccnc3)nc3c(C)noc23)c(C)c1,u,79µM*,0%[70.6 µM],u
Cc1cccc(-c2noc([C@@H]3C[C@@H](O)CN3Cc3cccc(C#N)c3)n2)c1,u,u,-15%[70.6 µM],u
O=C(NCCCc1ccccc1)C1CCN(C(=O)c2ncn3c2COC(c2ccccc2)C3)CC1 (stereo not drawn),16µM*,-8%,-15%,i
O=C(c1ccc(F)cc1)N1CCn2c(nn(-c3ccc([N+](=O)[O-])cc3)c2=O)C1,i,i,0%,-15%
COc1cccc(CNC(=O)c2c(C)noc2-c2cccs2)c1,i,u,-3%,u
C#CCNC(=O)c1nc(-c2ccc(Cl)cc2)c2cnccn12,u,u,-21%[70.6 µM],u
O=C(NCc1cccc(C(F)(F)F)c1)c1cn2cc(-c3ccc(F)cc3)sc2n1,x,u,x,40µM*
COc1ccc(CCN(C)C2CCCN(c3ncccc3C#N)C2)cc1OC (stereo not drawn),i,-8%,-4%,-20%
COc1ccccc1-c1cccc(CN2CCCC(C(=O)N3CCCC(C)C3)C2)c1 (stereo not drawn),x,40µM*,x,u
O=C(NCc1ccc(F)cc1)[C@@H]1COCC(=O)N1Cc1ccc(F)cc1,x,2%,x,-28%
O=C(c1cccc(Cl)c1)N1CCC2(C1)NC(=O)N(Cc1ccc(Cl)cc1)C2=O (stereo not drawn),i,u,u,40µM*
COc1cccc(C(=O)N2CCN(CCCn3nc4n(c3=O)CCCC4)CC2)c1,x,-12%,x,-23%
COc1ccc2[nH]c3c(c2c1)CCNC31CCN(C(=O)c2ccc(C)nc2)CC1,i,79µM*,1%,-11%
Cc1ncc(CN2CCC(C(=O)Nc3cccc(-c4cc5ccccc5[nH]4)c3)CC2)cn1,i,20µM*,-1%,u
CC1=C[C@@H](CN2CCN(CCO)CC2)[C@H](C(C)C)C[C@H]1Cc1nnc(Cc2c[nH]c3ccccc23)o1,i,u,-17%,28µM*
COc1cccc(-c2ccc(C(=O)N3CCC(NC(=O)Nc4ccccc4)CC3)cc2)c1,x,25µM*,x,u
CCNC(=O)N1CCC(c2noc(-c3ccccc3)n2)C1 (stereo not drawn),i,-2%,7%,-10%
